HCMV inh: inhibitors of human cytomegalovirus; HFF cells, HCMV-luciferase reporter, 72 h; stronger effect = lower value; activity change, negative = inhibition, % at 57.5 µM; 410,000 tested, 4.5% active; AID 1259415; in the data active = activity change below about -60%; inconclusive = no clear call, values can overlap the other calls; inactive = above about -39%
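Luciferase read-out from HCMV-luciferase-infected HFFs (MOI 1 PFU/cell) 72 h post infection at 37C; compounds added after 16 h cell attachment; activity normalized between buffer-only basal and Salinomycin (10uM) inhibitor controls.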
HCV inh: inhibitors of hepatitis C virus infection. Huh7.5.1 HCVcc-Cre infection, luciferase reporter, 44 h. Potency, µM (top dose mostly 41.8 µM), most hits filed as inhibitors. 340,000 tested, 3.4% active. AID 651820; active = well fitted inhibition curve with a large enough effect; inconclusive = small, poorly fitted or top-dose-only effect, or another doubt; inactive = no such curve, though single readings can be large or run the other way
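Infectious HCV cell culture screen: compound-treated cells (1,000/well, pre-plated 4 h) are infected with HCVcc-Cre at roughly 0.5 moi and grown 44 h. Infection is quantified by luciferase signal after 15 min substrate incubation at room temperature.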
FMDV antiviral: blocks foot and mouth disease virus; Potency, µM (titrated, usually from 57.9 µM), most hits filed as inhibitors; FMDV antiviral cell-based qHTS; 410,000 tested, 1.2% active; calls by dose curve; tested in HEK293T cells; note: read-out not given here; nearly all actives have a fitted effect of over 45% in size
Marburg entry inh: Marburg virus entry inhibition; Marburg virus pseudotyped entry inhibition, cell reporter; Potency, µM (series often up to 37.8 µM), usual class: inhibitors; 300,000 tested, 1.8% active; calls by dose curve; tested in HEK293 cells
LASV entry inh: Lassa virus entry inhibition; Potency, µM (series often up to 37.9 µM), usual class: inhibitors; AID 540256; Lassa virus pseudotype entry inhibition, cell reporter; 300,000 tested, 1.2% active; calls by dose curve; tested in HEK293 cells; note: nearly all actives have a fitted effect of over 50% in size
Numbers stand for hits; n = inactive; u = inconclusive; x = no result given. Most compounds without a hit are left out; they make up all but 7.9% or so of the library.

SMILES | HCMV inh | HCV inh | FMDV antiviral | Marburg entry inh | LASV entry inh
COc1ccc(-c2c(C)nn3c(N4CCOCC4)cc(C)nc23)cc1OC | n | n | n | n | n
Cc1ccc(S(=O)(=O)CC2CSc3nc4ccccc4n32)cc1 (stereo unspecified) | -71.9 | u | u | u | u
CCOC(=O)c1cc(C#N)c(N2CCCNCC2)nc1C(F)(F)F | n | 15.8µM | n | x | x
COc1cc(NC(=O)CN2C(=O)C(C)N(c3ccc(C)cc3)C2=O)cc(OC)c1 (stereo unspecified) | n | u | n | n | n
Cn1cc(C(=O)N/N=C/c2c(O)ccc3ccccc23)ccc1=O | -99 | 4.5µM | n | x | x
COc1cc(NC(=O)c2ccc(S(=O)(=O)N(C)c3ccccc3OC)cc2)cc(OC)c1 | n | 11µM | n | u | u
COC(=O)C/C=C/[C@@H](C)[C@@H](/C=N/OC[C@@H](O)COCc1ccco1)NS(=O)(=O)c1ccc(C)cc1 | x | x | x | n | x
O=C(N/N=C/c1cnc(N2CCCCC2)s1)c1ccc(C(F)(F)F)cc1 | n | 11.2µM | n | x | x
Cn1c(COc2ccc(Cl)cc2)nnc1SCC(=O)NC1CCCC1 | n | n | u | n | n
COc1cc(C2c3c(-c4cc(C)cc(C)c4O)n[nH]c3C(=O)N2CCCO)cc(OC)c1OC (stereo unspecified) | n | n | n | n | 8.2µM
COc1ccc(C(=O)NNC(=O)C(=O)N2CCCCC2)cc1OC | n | n | n | n | n
CCCCC(=O)/C=C/n1c(=S)oc2ccccc21 | -101 | u | u | 18µM | n
CCN(CC)c1ccc(/C=N/NC(=O)c2cccc(N3CCCC3=O)c2)cc1 | n | n | n | u | n
CC[C@@H](C)[C@H](CN[C@H](CNC)[C@@H](C)O)NCCc1ccc(OC)cc1 | n | n | n | x | x
Cc1ccc2c(c1)nnn2C1CCN(S(=O)(=O)c2ccc3ccccc3c2)CC1 | -64 | u | u | n | u
CCOc1cc(CNc2nn[nH]n2)ccc1OCC(=O)NC(C)(C)C | n | n | n | n | n
Clc1ccc(NNc2ccnc3cc(Cl)ccc23)cc1 | -69.4 | n | n | u | n
CCOc1ccccc1OCCNC(C)Cc1ccc(OC)c(S(N)(=O)=O)c1 (stereo unspecified) | n | x | x | x | x
Cn1ncc(N=Cc2c(O)ccc3ccccc23)c1C(=O)Nc1cccc(Cl)c1 | n | u | n | 18µM | u
O=C(NCC1CCC2(CCN(Cc3cccc4cccnc34)CC2)O1)c1ccco1 (stereo unspecified) | x | x | n | x | x
CCOC(=O)C1=C(c2ccccc2)NC(=S)NC1c1ccc(Cl)c([N+](=O)[O-])c1 (stereo unspecified) | x | u | x | n | n
Cc1ccccc1C(=O)O/N=C(\N)c1ccc([N+](=O)[O-])cc1 | n | n | n | u | n
O=C1C2C3C=CC(c4ccccc4)(C2C(=O)N1c1cccc(Cl)c1)C1C(=O)N(c2cccc(Cl)c2)C(=O)C31 (stereo unspecified) | n | 10µM | n | u | u
N/C(=N\OC(=O)c1cccc(Br)c1)c1ccccn1 | n | n | n | x | x
Cc1nnsc1C(=O)NC1CCCc2c1cnn2-c1ccc(F)cc1F (stereo unspecified) | -92 | u | u | u | u
SMILES | HCMV inh | HCV inh | FMDV antiviral | Marburg entry inh | LASV entry inh
COc1ccc(N=Cc2c(O)n(-c3cccc(C)n3)c(=O)c3ccccc23)cc1 | n | n | u | n | u
CC(C)c1ccc(OCC(O)CNC(C)c2ccccc2)cc1 (stereo unspecified) | n | u | n | u | u
CN(CC(=O)Nc1nc2ccccc2s1)S(=O)(=O)c1ccc(Br)cc1 | n | u | 35.5µM | n | n
CNC(=S)N1CCN(c2nc(-c3ccc(F)cc3)cs2)CC1 | u | u | n | x | x
C=CCn1c(SCC(=O)Nc2ccccc2F)nc2ccccc2c1=O | u | n | n | x | x
CCn1cc(CN2CCCC(C(=O)c3ccc(-c4ccccc4)cc3)C2)cn1 (stereo unspecified) | -61.0 | u | n | u | u
COC(=O)c1ccccc1-c1cc(C)cc2c1OC(CNC(=O)c1cnc(C)cn1)C2 (stereo unspecified) | x | x | n | x | x
Cc1cc(N2C(=O)C(O)=C(C(=O)c3ccco3)C2c2ccccc2F)no1 (stereo unspecified) | x | n | n | x | x
CCOc1ccc(C(=O)Nc2cnn(Cc3ccc(Cl)c(Cl)c3)c2)cc1 | -70.0 | 12.6µM | u | u | u
COc1ccc(/C=C2\CCCC3C2=NN(C(=O)COC(=O)CNC(=O)c2ccccc2)C3c2ccc(OC)cc2)cc1 (stereo unspecified) | n | n | n | u | u
O=C(Nc1ccc(CN2CCOCC2)cc1)c1ccccc1F | n | n | n | n | n
CCCS(=O)(=O)NCCc1sc2nc(-c3ccc(Cl)cc3)nn2c1C | -66 | x | n | x | u
Cc1ccc(-c2cc3c(nn2)-c2ccccc2C3=O)cc1 | n | n | 10µM | x | x
COc1cccc(CN(C)C(=O)CCN(c2ccccc2)S(=O)(=O)c2ccc(C)cc2)c1OC | n | 11.2µM | n | u | u
C#CCN(C[C@H]1[C@H](OC(=O)NCc2ccc(OC)c(OC)c2)[C@H](OC(=O)NCc2ccc(OC)c(OC)c2)C[C@@H](C(=O)OC)[C@H]1C(=O)OC)S(=O)(=O)c1ccc(C)cc1 | n | x | u | x | x
S=C(Nc1ccccc1)Nc1nc2ccccc2n1CCOc1ccc(Cl)cc1 | n | 10µM | n | u | n
CCOC(=O)C1CCCN(C(=O)C2CCN(S(=O)(=O)c3ccc4ccccc4c3)CC2)C1 (stereo unspecified) | n | u | n | n | u
CCCCCNC(=O)C1(C)CCc2nc3cc(C)c(C)cc3n21 (stereo unspecified) | n | x | x | x | x
Cc1ccc(SCc2ccc(C(=O)NCc3ccncc3)cc2)cc1 | -77.6 | n | x | u | n
O=C(O)CSCC(=O)N1N=C2/C(=C/c3ccccc3)CCCC2C1c1ccccc1 (stereo unspecified) | n | n | n | n | n
CSc1nc(N(C)NC(=O)c2ccc(F)cc2)c2ccccc2n1 | n | u | n | 1.3µM | u
O=C(/C=C/c1cccs1)c1cc(F)ccc1OC(=O)N1CCOCC1 | n | u | 22.4µM | n | n
CCc1ccc(C(=O)c2cn(CC(=O)Nc3ccc(F)cc3)c3cc4c(cc3c2=O)OCO4)cc1 | n | x | n | u | u
CCOc1ccccc1NC(=O)C(C)N(c1ccccc1)S(C)(=O)=O (stereo unspecified) | n | x | n | n | n
Cc1ccc(Cl)cc1N1CCN(c2cccc[n+]2C)CC1 | -93 | n | n | u | n
SMILES | HCMV inh | HCV inh | FMDV antiviral | Marburg entry inh | LASV entry inh
Nc1nc(-c2ccccc2)c(C(=O)Nc2ccccc2)s1 | -60.9 | n | n | x | x
Cc1ccc2c(c1)nnn2C1CCN(S(=O)(=O)c2ccc(C(=O)N(C)C)cc2)CC1 | n | u | u | n | n
COc1cc([N+](=O)[O-])ccc1NC(=O)Nc1cnccn1 | -61.2 | u | n | x | x
COCC(C)N=C1SCCN1Cc1ccccc1 (stereo unspecified) | n | n | n | n | n
CN(CC(=O)Nc1cccc(F)c1)C(=O)C1CCN(S(=O)(=O)c2ccc3c(c2)OCCO3)CC1 | n | u | n | n | n
NC(=O)c1ccsc1NC(=O)CSc1ccccc1F | n | n | x | n | n
Cc1ccc(NC(=O)NC(=O)COc2ccccc2C(N)=O)c(C)c1 | n | n | n | x | x
CCCOc1c(OC)cccc1C1CC(=O)Nc2cc3c(cc21)OCO3 (stereo unspecified) | n | 11.2µM | u | u | 7.08µM

Assay outcomes deposited in PubChem by National Center for Advancing Translational Sciences (NCATS).
